This is an account of results in paper PMC10812921, “Transcriptional Coactivator BOB1 (OBF1, OCA-B) Modulates the Specificity of DNA Recognition by the POU-Domain Factors OCT1 and OCT2 in a Monomeric Configuration”.

For one assay, the target named is POU1 (OCT1 POU domain);BOB1 (OBF1, OCA-B) (human;human, UniProt P14859;Q16633 260-458;1-256, |). The assay can be described thus: EMSA-SELEX-seq; with BOB1 (ternary complex band); 20 mM Tris-HCl pH 7.6, 140 mM NaCl, 10% glycerol, 0.5 mM EDTA, 0.05% Triton X-100, 0.1 mg/mL BSA, 0.1 mg/mL poly(dI-dC), 5 mM DTT, room temperature, 20 min; high values mean tight binding. The note with it: protein: recombinant;recombinant; copies: 1;1; dsDNA, one strand shown. In a few lines:
(§1)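 After expression in E. coli BL21, tagged POU-domain proteins were purified under denaturing conditions and then renatured. Each binding reaction held 30 ng protein and 300 ng of a PCR-amplified double-stranded random 35-nt library in 20 μL Tris–HCl pH 7.6 binding buffer, with or without 28 ng coactivator protein, for 20 min at RT. Bands holding complexes were cut from native 6% PAGE, eluted and PCR-amplified across four rounds, and the output was Illumina-sequenced. The value given for binding preference is the share, in percent, of sequenced 8-mers fitting a motif pattern.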
For orientation: In EMSA bound probe runs differently from free probe, usually more slowly.
Take ATATGAAT: the binding signal is 0.122 % of ANNNNAAN 8-mers.

As to AGCCGAAT, the binding signal is 0.0281 % of ANNNNAAN 8-mers.

As to AGATCAAG, the binding signal was 0.0273 % of ANNNNAAN 8-mers.

For the sequence ACAGCAAT, the binding signal is 0.0281 % of ANNNNAAN 8-mers.

Take ATCCAAAT: the binding signal was 0.209 % of ANNNNAAN 8-mers.

Regarding ACCCTAAA, the binding signal is 0.0137 % of ANNNNAAN 8-mers.

Regarding AACATAAC, the binding signal was 0.0347 % of ANNNNAAN 8-mers.

With AGTCTAAG, the binding signal is 0.0343 % of ANNNNAAN 8-mers.

With AAGGTAAG, the binding signal was 0.0468 % of ANNNNAAN 8-mers.

Regarding AAGCCAAC, the binding signal is 0.0109 % of ANNNNAAN 8-mers.

On to AATGAAAG, for which the binding signal is 0.0901 % of ANNNNAAN 8-mers.

With ACTAAAAA, the binding signal was 0.0468 % of ANNNNAAN 8-mers.

With AAAGTAAA, the binding signal is 0.114 % of ANNNNAAN 8-mers.

For the sequence ATCGGAAA, the binding signal is 0.0429 % of ANNNNAAN 8-mers.

Turning to AAGTGAAA, the binding signal is 0.0788 % of ANNNNAAN 8-mers.

Turning to AGGGGAAG, the binding signal was 0.0507 % of ANNNNAAN 8-mers.

With AGTGCAAG, the binding signal is 0.0238 % of ANNNNAAN 8-mers.

As for ACTGCAAT, the binding signal is 0.0367 % of ANNNNAAN 8-mers.

Consider ATACCAAA, for which the binding signal was 0.041 % of ANNNNAAN 8-mers.

For the sequence ATATAAAC, the binding signal was 0.055 % of ANNNNAAN 8-mers.

Consider AGTATAAA, for which the binding signal was 0.0585 % of ANNNNAAN 8-mers.

Consider ATAAAAAA, for which the binding signal was 0.0823 % of ANNNNAAN 8-mers.

Take AGCACAAA: the binding signal was 0.0277 % of ANNNNAAN 8-mers.

With AGACTAAT, the binding signal is 0.0507 % of ANNNNAAN 8-mers.

ATTGCAAC: the binding signal is 0.0195 % of ANNNNAAN 8-mers.

In the case of ACGCTAAG, the binding signal was 0.0242 % of ANNNNAAN 8-mers.

Turning to ACGTAAAG, the binding signal was 0.0667 % of ANNNNAAN 8-mers.

Regarding AGAGGAAT, the binding signal is 0.0652 % of ANNNNAAN 8-mers.

Consider ATAACAAC, for which the binding signal is 0.0222 % of ANNNNAAN 8-mers.

As to ATGATAAA, the binding signal is 0.0644 % of ANNNNAAN 8-mers.

With AGTCTAAT, the binding signal is 0.0761 % of ANNNNAAN 8-mers.

On to ATTCTAAG, for which the binding signal was 0.0593 % of ANNNNAAN 8-mers.

On to AACAAAAA, for which the binding signal is 0.121 % of ANNNNAAN 8-mers.

Take AAAATAAG: the binding signal was 0.148 % of ANNNNAAN 8-mers.

Turning to ACAGTAAG, the binding signal is 0.032 % of ANNNNAAN 8-mers.

For the sequence AGCTTAAG, the binding signal is 0.0379 % of ANNNNAAN 8-mers.

For the sequence ACTCAAAC, the binding signal is 0.03 % of ANNNNAAN 8-mers.

Consider AGGGCAAC, for which the binding signal is 0.0172 % of ANNNNAAN 8-mers.

Regarding AGACCAAT, the binding signal is 0.0261 % of ANNNNAAN 8-mers.

For another assay, the target named is T1, POU2 (OCT2 POU domain);BOB1 (OBF1, OCA-B) (human;human, UniProt P09086;Q16633 175-386;1-256, |).
T1 sequence 1: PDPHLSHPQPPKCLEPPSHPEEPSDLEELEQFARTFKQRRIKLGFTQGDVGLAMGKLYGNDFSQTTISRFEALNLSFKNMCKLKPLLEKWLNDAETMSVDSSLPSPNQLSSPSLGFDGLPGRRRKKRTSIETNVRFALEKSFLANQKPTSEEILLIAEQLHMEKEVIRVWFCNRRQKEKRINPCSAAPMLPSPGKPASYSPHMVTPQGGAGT
T1 sequence 2: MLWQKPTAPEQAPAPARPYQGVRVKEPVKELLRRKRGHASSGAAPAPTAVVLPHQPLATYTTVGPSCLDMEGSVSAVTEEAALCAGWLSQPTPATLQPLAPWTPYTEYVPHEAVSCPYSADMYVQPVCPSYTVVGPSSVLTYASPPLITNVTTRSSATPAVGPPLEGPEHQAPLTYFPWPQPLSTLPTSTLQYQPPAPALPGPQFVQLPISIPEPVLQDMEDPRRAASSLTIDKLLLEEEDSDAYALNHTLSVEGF
Described as above. The note with it: protein: recombinant;recombinant; copies: 1;1; dsDNA, one strand shown. In a few lines: as §1
For the sequence ATATGAAT, the binding signal was 0.141 % of ANNNNAAN 8-mers.

For AGCCGAAT, the binding signal is 0.033 % of ANNNNAAN 8-mers.

AGATCAAG: the binding signal is 0.0272 % of ANNNNAAN 8-mers.

Consider ACAGCAAT, for which the binding signal is 0.0215 % of ANNNNAAN 8-mers.

Take ATCCAAAT: the binding signal was 0.133 % of ANNNNAAN 8-mers.

In the case of ACCCTAAA, the binding signal was 0.0107 % of ANNNNAAN 8-mers.

Take AACATAAC: the binding signal is 0.033 % of ANNNNAAN 8-mers.

Consider AGTCTAAG, for which the binding signal is 0.0297 % of ANNNNAAN 8-mers.

For AAGGTAAG, the binding signal was 0.0545 % of ANNNNAAN 8-mers.

Take AAGCCAAC: the binding signal is 0.0107 % of ANNNNAAN 8-mers.

Consider AATGAAAG, for which the binding signal was 0.0718 % of ANNNNAAN 8-mers.

For the sequence ACTAAAAA, the binding signal is 0.0388 % of ANNNNAAN 8-mers.

Consider AAAGTAAA, for which the binding signal was 0.0759 % of ANNNNAAN 8-mers.

For the sequence ATCGGAAA, the binding signal is 0.0528 % of ANNNNAAN 8-mers.

Regarding AAGTGAAA, the binding signal is 0.0627 % of ANNNNAAN 8-mers.

In the case of AGGGGAAG, the binding signal was 0.057 % of ANNNNAAN 8-mers.

Consider AGTGCAAG, for which the binding signal is 0.0264 % of ANNNNAAN 8-mers.

ACTGCAAT: the binding signal is 0.0248 % of ANNNNAAN 8-mers.

For the sequence ATACCAAA, the binding signal was 0.038 % of ANNNNAAN 8-mers.

In the case of ATATAAAC, the binding signal is 0.0652 % of ANNNNAAN 8-mers.

As to AGTATAAA, the binding signal is 0.0479 % of ANNNNAAN 8-mers.

Turning to ATAAAAAA, the binding signal is 0.0801 % of ANNNNAAN 8-mers.

With AGCACAAA, the binding signal was 0.033 % of ANNNNAAN 8-mers.

With AGACTAAT, the binding signal is 0.066 % of ANNNNAAN 8-mers.

For ATTGCAAC, the binding signal was 0.0272 % of ANNNNAAN 8-mers.

For ACGCTAAG, the binding signal was 0.0231 % of ANNNNAAN 8-mers.

In the case of ACGTAAAG, the binding signal was 0.0479 % of ANNNNAAN 8-mers.

AGAGGAAT: the binding signal was 0.0859 % of ANNNNAAN 8-mers.

For the sequence ATAACAAC, the binding signal is 0.0347 % of ANNNNAAN 8-mers.

Regarding ATGATAAA, the binding signal is 0.0619 % of ANNNNAAN 8-mers.

Take AGTCTAAT: the binding signal is 0.0958 % of ANNNNAAN 8-mers.

For the sequence ATTCTAAG, the binding signal was 0.0702 % of ANNNNAAN 8-mers.

Consider AACAAAAA, for which the binding signal was 0.0726 % of ANNNNAAN 8-mers.

AAAATAAG: the binding signal was 0.114 % of ANNNNAAN 8-mers.

Consider ACAGTAAG, for which the binding signal was 0.0272 % of ANNNNAAN 8-mers.

With AGCTTAAG, the binding signal was 0.0355 % of ANNNNAAN 8-mers.

Regarding ACTCAAAC, the binding signal was 0.0149 % of ANNNNAAN 8-mers.

On to AGGGCAAC, for which the binding signal was 0.0173 % of ANNNNAAN 8-mers.

For AGACCAAT, the binding signal is 0.033 % of ANNNNAAN 8-mers.
